# Records with an inconclusive call do not appear. A call without a number means that no potency is given here. Activity calls are given as the source filed them. Calls come from the whole dose curve; as a rule, active = well fitted curve in the direction sought with a large enough effect; inconclusive = small, poorly fitted or top-dose-only effect, or another doubt; inactive = no such curve, though single readings can be large; an effect the other way counts as inactive or inconclusive. Where a SMILES comes first, the peptide text is derived from it. The star is where a group is joined. AMC = Cc1cc(=O)oc2cc(N*)ccc12; Cbz = O=C(OCc1ccccc1)*
# Columns and labels:
# [1] = target: Glutathione peroxidase 1 (Homo sapiens) (UniProt P07203); experiment: Primary qHTS Assay for Inhibitors of Recombinant Selenoprotein Glutathione Peroxidase 1 (GPX1) (AID 1845191); conditions: recombinant GPX1, GR-coupled NADPH fluorescence, 15 min; series mostly up to 27.7 µM; note: nearly all actives have a fitted effect of over 65% in size; note: potency is the fitted concentration of half-maximal effect
# Method in brief: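 10 nM GPX1 + cpd, 30 min RT; start w/ 1 mM GSH, 0.5 mM cumene hydroperoxide, 0.5 mM NADPH, 100 nM GR, 0.01% BSA; buffer 50 mM Tris-HCl pH 7.5, 2 mM EDTA, 150 mM NaCl; Fl 340/450, 0 & 15 min.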
# [2] = target: Phospholipid hydroperoxide glutathione peroxidase GPX4 (Homo sapiens) (UniProt P36969); experiment: Primary qHTS Assay for Inhibitors of Recombinant Selenoprotein Glutathione Peroxidase 4 (GPX4) (AID 1845192); conditions: recombinant GPX4, GR-coupled NADPH fluorescence, 15 min; series mostly up to 27.8 µM; note: nearly all actives have a fitted effect of over 65% in size; note: potency is the fitted concentration of half-maximal effect
# Method in brief: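 NADPH consumption, followed by fluorescence at 340/450 nm between 0 and 15 min, reports GPX4 activity via coupled glutathione reductase (100 nM). Enzyme 200 nM was pre-exposed to compound 30 min; 0.5 mM cumene hydroperoxide and 1 mM GSH served as substrates.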
# [3] = target: Luciferin 4-monooxygenase (Photinus pyralis) (UniProt P08659); experiment: Primary firefly luciferase (FLuc) qHTS assay for identification of artifact compounds. (AID 1845220); conditions: purified firefly luciferase, luminescence, 5 min; series mostly up to 54.1 µM; note: nearly all actives have a fitted effect of over 60% in size
# Method in brief: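 Cell-free, 1536-well qHTS. Buffer pH 7.6 with 0.01% Tween-20 and 0.05% BSA; 10 uM D-luciferin, 10 uM ATP; 10 nM P. pyralis luciferase; luminescence after 5 min.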
# [4] = tested on: Nanoluciferase (engineered Oplophorus gracilirostris luciferase); experiment: Primary Nanoluciferase (NLuc) qHTS assay for identification of artifact compounds. (AID 1845222); conditions: NLuc-conditioned medium, Nano-Glo luminescence, 5 min; series mostly up to 54.1 µM
# Method in brief: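 Compounds are pinned into diluted (1:55) conditioned medium of NLuc-expressing S16 cells and held 15 min at room temperature protected from light. Nano-Glo substrate follows, and luminescence is read 5 min later.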
# [5] = Primary redox qHTS assay for identification of artifact compounds. (AID 1845223); conditions: Amplex Red/HRP redox cycling with DTT, fluorescence; series mostly up to 53.8 µM
# Method in brief: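 Amplex Red (25 uM) and HRP (250 mU/mL) in HBSS, with compounds for 15 min, then 250 uM DTT for 30 min, room temperature, dark. Fluorescence 525/598 nm read; normalized to DMSO and 10 uM DA3003; Hill fit.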
# Sequence of Phospholipid hydroperoxide glutathione peroxidase GPX4 (Homo sapiens) (P36969 whole entry, looked up): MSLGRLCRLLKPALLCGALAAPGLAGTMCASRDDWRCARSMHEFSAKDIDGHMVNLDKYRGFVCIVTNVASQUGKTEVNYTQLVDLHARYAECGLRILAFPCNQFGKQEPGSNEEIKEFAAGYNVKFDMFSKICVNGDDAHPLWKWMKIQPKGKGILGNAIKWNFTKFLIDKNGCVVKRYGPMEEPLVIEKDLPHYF
# Sequence of Glutathione peroxidase 1 (Homo sapiens) (P07203 whole entry, looked up): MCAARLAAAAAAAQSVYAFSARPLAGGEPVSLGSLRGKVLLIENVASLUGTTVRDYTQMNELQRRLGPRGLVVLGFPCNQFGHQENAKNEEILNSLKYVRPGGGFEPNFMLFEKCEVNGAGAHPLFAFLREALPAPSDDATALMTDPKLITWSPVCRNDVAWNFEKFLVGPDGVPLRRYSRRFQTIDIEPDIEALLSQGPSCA
SMILES,Potency [1],Potency [2],Potency [3],Potency [4],Potency [5]
CC1CCC2C(C(=O)O)=CC3(O)CC(C)(C)CC123 (stereo not given),inactive,inactive,inactive,inactive,inactive
O=C(O)/C=C/c1ccc2occc2c1O[C@@H]1O[C@H](CO)[C@@H](O)[C@H](O)[C@H]1O,inactive,inactive,inactive,inactive,inactive
CCC1=C(C)C(=O)C(C)CC12C(=O)CCC2C(=O)O (stereo not given),inactive,inactive,inactive,inactive,inactive
CC(=O)O[C@H]1C[C@@H](O)C(C)(C)C2C[C@@H](OC(C)=O)[C@@]3(C)C4=CCC(C(CO)CC(O)C5OC5(C)C)[C@]4(C)CCC3[C@]21C (stereo not given in full),inactive,inactive,inactive,inactive,inactive
C[C@@H]1O[C@@H](OC(=O)Cc2ccccc2)[C@H](O)[C@H](O)[C@H]1O,inactive,inactive,inactive,inactive,inactive
OC[C@@]1(O)CO[C@@H](OC[C@H]2O[C@@H](Oc3ccccc3)[C@H](O)[C@@H](O)[C@@H]2O)[C@@H]1O,inactive,inactive,inactive,inactive,inactive
COC1OC(OC)C(O)(CCC2(C)C(C)CCC3(C)C2CC(O)C(O)C32CO2)C1O (stereo not given),inactive,inactive,inactive,inactive,inactive
CC12CC(O)C(O)C=C1c1cc(O)cc(O)c1C(=O)O2 (stereo not given),inactive,inactive,inactive,inactive,inactive
O=C(C[C@@H]1C(C(=O)O)=CO[C@@H](O[C@@H]2O[C@H](CO)[C@@H](O)[C@H](O)[C@H]2O)/C1=C\CO)OCCc1ccc(O)c(O)c1,inactive,inactive,inactive,inactive,inactive
CC1(C)CCC[C@@]2(C)[C@H]1[C@H](O)C=C(CO)[C@]2(O)CO,inactive,inactive,inactive,inactive,inactive
C/C=C1\[C@H](O[C@@H]2O[C@H](CO)[C@@H](O)[C@H](O)[C@H]2O)OC=C(C(=O)O)[C@H]1CC(=O)OCCc1ccc(O)cc1,inactive,inactive,inactive,inactive,inactive
CC1=CC(=O)C(=C(C)C)CC2C(C)(O)CCC12O (stereo not given),inactive,inactive,inactive,inactive,inactive
O=C(/C=C/c1ccc(O)cc1)O[C@H]1[C@H](OC2CCCCC2O)O[C@H](CO)[C@@H](O)[C@@H]1O (stereo not given in full),inactive,inactive,inactive,inactive,inactive
CN(C)c1ccc(C2O[C@@H](c3ccccc3)C[C@H](c3ccccc3)O2)cc1 (stereo not given in full),inactive,inactive,inactive,inactive,inactive
C=C1C(=O)O[C@@H]2/C=C(\C)CC/C=C(\C(=O)O[C@@H]3O[C@H](CO)[C@@H](O)[C@H](O)[C@H]3O)CC[C@@H]12,inactive,inactive,inactive,inactive,inactive
CC1=C2C3OC(=O)C(C)C3(O)CCC2(C)CCC1 (stereo not given),inactive,inactive,inactive,inactive,inactive
O=C(Nc1cc(-c2ccccc2)nn1-c1ccccc1F)c1ccc([N+](=O)[O-])cc1,inactive,inactive,inactive,inactive,inactive
CC(=O)c1c(C)cccc1O[C@@H]1O[C@H](CO)[C@@H](O)[C@H](O)[C@H]1O,inactive,inactive,inactive,inactive,inactive
COCC1OC(OC(C)(C)C2CCC3(C)C=C(C4CCC5C4(C)CC(O)C4OC(C(C)(C)O)CCC45C)CCC3O2)C(NC(C)=O)C(O)C1O (stereo not given),inactive,inactive,inactive,inactive,inactive
C=C(C)[C@H]1CC[C@]2(C(=O)O)CC[C@]3(C)C(CCC4[C@@]5(C)CCC(=O)C(C)(C)C5CC[C@]43C)C12 (stereo not given in full),inactive,inactive,inactive,inactive,inactive
CC1=C2C(=O)C=C(CO)C2[C@H]2OC(=O)[C@H](C)[C@@H]2[C@@H](OC(=O)Cc2ccc(O)cc2)C1 (stereo not given in full),inactive,inactive,inactive,inactive,inactive
C=CCc1cc(OC)c(OC(C)C(O)c2ccc(O)c(OC)c2)c(OC)c1 (stereo not given),inactive,inactive,inactive,inactive,inactive
COc1cc(/C=C/C(=O)O[C@@H]2O[C@H](CO)[C@@H](O)[C@H](O)[C@H]2O)ccc1O,inactive,inactive,inactive,inactive,inactive
CC(C)=C1C[C@@]2(C)C(=CC1=O)CC[C@@H](O)[C@@H]2C,inactive,inactive,inactive,inactive,inactive

SMILES,Potency [1],Potency [2],Potency [3],Potency [4],Potency [5]
C=CCc1ccc(O[C@@H]2O[C@H](CO)[C@@H](O)[C@H](O)[C@H]2O)c(O[C@@H]2O[C@H](CO)[C@@H](O)[C@H](O)[C@H]2O)c1,inactive,inactive,inactive,inactive,inactive
O=C(Nc1cc(-c2ccccc2)nn1-c1ccccc1)c1ccc([N+](=O)[O-])cc1,inactive,inactive,inactive,inactive,inactive
CC1=C(CO)C2(C)CCCC(C)(C)C2C(O)C1O (stereo not given),inactive,inactive,inactive,inactive,inactive
O=C(O)c1cc(O[C@@H]2O[C@H](CO)[C@@H](O)[C@H](O)[C@H]2O)ccc1O,inactive,inactive,inactive,inactive,inactive
COc1cc(/C=C/C(=O)O[C@H]2[C@@H]3C=CO[C@@H](O[C@@H]4O[C@H](CO)[C@@H](O)[C@H](O)[C@H]4O)[C@@H]3[C@@]3(CO)O[C@@H]23)ccc1O,inactive,inactive,inactive,inactive,inactive
O=C(C[C@@H]1C(C(=O)O)=CO[C@@H](O[C@@H]2O[C@H](CO)[C@@H](O)[C@H](O)[C@H]2O)/C1=C\CO)OCCc1ccc(O)cc1,inactive,inactive,inactive,inactive,inactive
Cc1[nH]c2ccccc2c1CC(=O)N[C@@H](Cc1ccccc1)C(=O)N(C)c1ccccc1,inactive,inactive,inactive,inactive,inactive
C[C@@H]1C[C@@H](O)[C@@]2(CO)C(CO)=CCC[C@@H]2[C@@]12C[C@@H](c1ccoc1)OC2=O,inactive,inactive,inactive,inactive,inactive
C=C(C(=O)O)C1CC(OC(=O)CC(C)CC)C2(C)CCCC(=C)C2C1 (stereo not given),inactive,inactive,inactive,inactive,inactive
COc1cc(CO)ccc1O[C@@H]1O[C@H](CO)[C@@H](O)[C@H](O)[C@H]1O,inactive,inactive,inactive,inactive,inactive
CC(C)CC(=O)NCCn1cc(C(=O)O)c(=O)cc1C(O)c1ccccc1 (stereo not given),inactive,inactive,inactive,inactive,inactive
O=C(Nc1ccc(N2CCC(C(=O)N3CCOCC3)CC2)cc1)c1cnc(Oc2ccccc2)nc1,inactive,inactive,inactive,inactive,inactive
COc1ccc(N2CCN(CCCNC(=O)Cn3c(=O)c4cccn4c4c(C)ccnc43)CC2)cc1,inactive,inactive,inactive,inactive,inactive
CC1CCC2(C(=O)O)CCC3(C)C(=CCC4C5(C)CCC(O)C(C)(C(=O)O)C5CCC43C)C2C1(C)O (stereo not given),inactive,inactive,inactive,inactive,inactive
c1cc(-c2cc(C3CCNCC3)[nH]n2)ccn1,inactive,inactive,inactive,inactive,inactive
COc1cc(/C=C/C(=O)O[C@H]2C[C@@H]3C(C(=O)O)=CO[C@@H](O[C@@H]4O[C@H](CO)[C@@H](O)[C@H](O)[C@H]4O)[C@@H]3[C@H]2C)ccc1O,inactive,inactive,inactive,inactive,inactive
Cc1cc(=O)oc2cc(NC(=O)[C@H](CCC(=O)O)NC(=O)[C@H](CC(C)C)NC(=O)[C@H](CC(C)C)NC(=O)OCc3ccccc3)ccc12 (Cbz-Leu-Leu-Glu-{AMC}),22.7 µM (active),22.7 µM (active),inactive,inactive,inactive
COC(=O)C1=CO[C@@H](O[C@@H]2O[C@H](CO)[C@@H](O)[C@H](O)[C@H]2O)[C@@H]2[C@@H](C(=O)O)CC[C@H]12,inactive,inactive,inactive,inactive,inactive
CC1(O)CC(O)C2C(C(=O)O)=COC(OC3OC(CO)C(O)C(O)C3OC(=O)/C=C/c3ccc(O)cc3)C21 (stereo not given),inactive,inactive,inactive,inactive,inactive
COC(=O)c1[nH]c(=O)c2ccccc2c1-c1ccc[nH]1,inactive,inactive,inactive,inactive,inactive
C=C[C@@](C)(CCC=C(C)C)O[C@@H]1O[C@H](CO[C@@H]2OC[C@H](O)[C@H](O)[C@H]2O)[C@@H](O)[C@H](O)[C@H]1O,inactive,inactive,inactive,inactive,inactive
COC(=O)[C@H](Cc1ccc([N+](=O)[O-])cc1)NC(=O)c1cccc2ccccc12,inactive,inactive,inactive,inactive,inactive
CC1=CC2=C(C)C(=O)[C@](C)(O)[C@H](O)C2=CO1,inactive,inactive,inactive,inactive,inactive
CC1C(=O)OCC2=CC[N+]3([O-])CCC(OC(=O)C(C)(O)C1(C)O)C23 (stereo not given),inactive,inactive,inactive,inactive,inactive
